Test results published in PubChem BioAssay AID1159580 (chemical genetic matrix, 2015).
Where “and” joins values, the source holds several entries; their conditions need not be identical. Equal entries are not always repeated. Out of some 5,500 compounds screened, about 2,000 (36%) were called active. Roughly 18% stayed inconclusive and do not appear here. No stated cut-off is given here; in the data, active means normalized growth mostly below about 0.91 (no sharp cut-off); inconclusive means no clear call, values can overlap the other calls; inactive means mostly above about 0.92. This is one part of the list.

Assay: chemical genetic growth profiling, strain panel (AID 1159580);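 further: tested at 20 µM; growth read once vehicle control cultures reached saturation at 30 °C; 1 = growth at the plate median or of vehicle wells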
Details: S. cerevisiae deletion strains, growth OD

Measured: normalized growth

O=C(O)P(=O)(O)O
inactive: locus YAL013W, strain DEP1, stronger effect = lower value 0.961 | locus YAL021C, strain ccr4, stronger effect = lower value 1.01 | locus YAL026C, strain drs2, stronger effect = lower value 0.979 | locus YAL030W, strain snc1, stronger effect = lower value 0.985 | locus YBL061C, strain skt5, stronger effect = lower value 0.984 | locus YBR009C, strain hhf1, stronger effect = lower value 1.01 | locus YBR021W, strain FUR4, stronger effect = lower value 0.994 | locus YBR023C, strain chs3, stronger effect = lower value 0.969 | locus YBR171W, strain sec66, stronger effect = lower value 0.994 | locus YBR229C, strain ROT2, stronger effect = lower value 0.996 | locus YBR231C, strain swc5, stronger effect = lower value 0.958 | locus YBR279W, strain paf1, stronger effect = lower value 0.981 | locus YCL011C, strain gbp2, stronger effect = lower value 0.982 | locus YCL016C, strain dcc1, stronger effect = lower value 0.998 | locus YCL029C, strain bik1, stronger effect = lower value 0.969 | locus YCL069W, strain vba3, stronger effect = lower value 1 | locus YCR088W, strain abp1, stronger effect = lower value 0.984 | locus YDL005C, strain med2, stronger effect = lower value 0.968 | locus YDL035C, strain GPR1, stronger effect = lower value 1 | locus YDL040C, strain nat1, stronger effect = lower value 0.984 | locus YDL074C, strain BRE1, stronger effect = lower value 0.892 | locus YDL101C, strain DUN1, stronger effect = lower value 0.964 | locus YDL134C, strain PPH21, stronger effect = lower value 1.01 | locus YDL185W, strain tfp1, stronger effect = lower value 0.932 | locus YDL192W, strain arf1, stronger effect = lower value 0.961 | locus YDR001C, strain nth1, stronger effect = lower value 0.976 | locus YDR069C, strain doa4, stronger effect = lower value 0.983 | locus YDR101C, strain arx1, stronger effect = lower value 0.983 | locus YDR137W, strain rgp1, stronger effect = lower value 0.984 | locus YDR150W, strain NUM1, stronger effect = lower value 0.986 | locus YDR159W, strain sac3, stronger effect = lower value 0.963 | locus YDR162C, strain NBP2, stronger effect = lower value 0.902 | locus YDR195W, strain ref2 0.955 | locus YDR297W, strain sur2, stronger effect = lower value 0.992 | locus YDR318W, strain mcm21, stronger effect = lower value 0.976 | locus YDR334W, strain swr1, stronger effect = lower value 0.988 | locus YDR335W, strain msn5, stronger effect = lower value 0.991 | locus YDR388W, stronger effect = lower value 0.967 | locus YDR392W, strain spt3, stronger effect = lower value 0.977 | locus YDR502C, strain sam2, stronger effect = lower value 0.957 | locus YEL003W, strain gim4, stronger effect = lower value 0.984 | locus YEL037C, strain rad23, stronger effect = lower value 0.99 | locus YEL061C, strain CIN8 (second series), stronger effect = lower value 0.975 | locus YEL061C, strain CIN8, stronger effect = lower value 0.984 | locus YER015W, strain faa2, stronger effect = lower value 0.984 | locus YER016W, strain bim1, stronger effect = lower value 0.983 | locus YER110C, stronger effect = lower value 0.936 | locus YER111C, strain swi4, stronger effect = lower value 0.98 | locus YER155C, strain BEM2 (second series), stronger effect = lower value 0.935 | locus YER155C, strain BEM2, stronger effect = lower value 0.983 | locus YER167W, strain BCK2, stronger effect = lower value 0.98 | locus YFR010W, strain ubp6, stronger effect = lower value 0.965 | locus YGL078C, strain dbp3, stronger effect = lower value 0.986 | locus YGL086W, strain mad1, stronger effect = lower value 0.965 | locus YGL167C, strain pmr1, stronger effect = lower value 0.984 | locus YGL173C, strain kem1, stronger effect = lower value 0.992 | locus YGL227W, strain vid30, stronger effect = lower value 0.982 | locus YGL240W, strain doc1, stronger effect = lower value 0.964 | locus YGL248W, strain PDE1, stronger effect = lower value 0.94 | locus YGL253W, strain hxk2, stronger effect = lower value 0.985 | locus YGR078C, strain PAC10, stronger effect = lower value 0.93 | locus YGR135W, strain pre9, stronger effect = lower value 0.945 | locus YGR229C, strain SMI1, stronger effect = lower value 0.886 | locus YGR252W, strain gcn5, stronger effect = lower value 0.911 | locus YHR013C, strain ard1, stronger effect = lower value 0.985 | locus YHR027C, strain rpn1, stronger effect = lower value 0.999 | locus YHR079C, strain IRE1 (second series), stronger effect = lower value 0.963 | locus YHR079C, strain IRE1, stronger effect = lower value 1.05 | locus YHR094C, strain hxt1, stronger effect = lower value 0.982 | locus YHR129C, strain ARP1, stronger effect = lower value 0.973 | locus YHR142W, strain chs7, stronger effect = lower value 0.978 | locus YHR200W, strain rpn10, stronger effect = lower value 0.96 | locus YIL066C, strain RNR3, stronger effect = lower value 0.999 | locus YIL073C, strain SPO22, stronger effect = lower value 0.868 | locus YIL125W, strain kgd1, stronger effect = lower value 0.979 | locus YIR030C, strain dcg1, stronger effect = lower value 0.959 | locus YJL092W, strain hpr5, stronger effect = lower value 0.982 | locus YJL095W, strain BCK1 (second series), stronger effect = lower value 0.993 | locus YJL115W, strain asf1, stronger effect = lower value 0.986 | locus YJL129C, strain trk1, stronger effect = lower value 0.984 | locus YJL134W, strain LCB3, stronger effect = lower value 0.985 | locus YJL154C, strain vps35, stronger effect = lower value 0.977 | locus YJL164C, strain tpk1, stronger effect = lower value 1 | locus YJL166W, strain qcr8, stronger effect = lower value 0.978 | locus YJL168C, strain set2, stronger effect = lower value 0.97 | locus YJL187C, strain SWE1 (second series), stronger effect = lower value 0.942 | locus YJL187C, strain SWE1, stronger effect = lower value 0.965 | locus YJR043C, strain POL32, stronger effect = lower value 0.972 | locus YJR066W, strain TOR1, stronger effect = lower value 0.982 | locus YJR075W, strain HOC1, stronger effect = lower value 0.926 | locus YKL009W, strain mrt4, stronger effect = lower value 0.931 | locus YKL068W, stronger effect = lower value 0.969 | locus YKL085W, strain MDH1 (second series), stronger effect = lower value 0.96 | locus YKL085W, strain MDH1, stronger effect = lower value 0.96 | locus YKL160W, strain elf1, stronger effect = lower value 0.995 | locus YKL190W, strain CNB1, stronger effect = lower value 0.981 | locus YKR026C, strain gcn3, stronger effect = lower value 0.977 | locus YKR091W, strain srl3, stronger effect = lower value 0.986 | locus YLL001W, strain dnm1, stronger effect = lower value 0.991 | locus YLL026W, stronger effect = lower value 1 | locus YLL041C, strain sdh2, stronger effect = lower value 0.989 | locus YLR027C, strain aat2, stronger effect = lower value 0.974 | locus YLR039C, strain RIC1, stronger effect = lower value 0.855 | locus YLR058C, strain SHM2, stronger effect = lower value 0.97 | locus YLR102C, strain apc9, stronger effect = lower value 0.977 | locus YLR113W, strain HOG1, stronger effect = lower value 1.07 | locus YLR221C, strain rsa3, stronger effect = lower value 0.975 | locus YLR258W, strain gsy2, stronger effect = lower value 1 | locus YLR262C, strain YPT6 (second series), stronger effect = lower value 0.967 | locus YLR262C, strain YPT6, stronger effect = lower value 0.842 | locus YLR268W, strain sec22, stronger effect = lower value 0.949 | locus YLR320W, strain mms22, stronger effect = lower value 0.967 | locus YLR330W, strain CHS5, stronger effect = lower value 0.957 | locus YLR342W, strain FKS1 (second series), stronger effect = lower value 0.897 | locus YLR342W, strain FKS1, stronger effect = lower value 0.981 | locus YLR357W, strain rsc2, stronger effect = lower value 0.972 | locus YLR370C, strain arc18, stronger effect = lower value 0.995 | locus YLR371W, strain rom2, stronger effect = lower value 0.982 | locus YLR384C, strain iki3, stronger effect = lower value 1 | locus YLR418C, strain cdc73, stronger effect = lower value 0.91 | locus YML016C, strain PPZ1, stronger effect = lower value 0.984 | locus YML032C, strain rad52, stronger effect = lower value 0.977 | locus YML120C, strain ndi1, stronger effect = lower value 0.98 | locus YML124C, strain tub3, stronger effect = lower value 0.981 | locus YMR058W, strain fet3, stronger effect = lower value 0.983 | locus YMR078C, strain ctf18, stronger effect = lower value 0.956 | locus YMR125W, strain sto1, stronger effect = lower value 0.986 | locus YMR129W, stronger effect = lower value 0.984 | locus YMR205C, strain PFK2, stronger effect = lower value 0.975 | locus YMR223W, strain ubp8, stronger effect = lower value 0.95 | locus YMR231W, strain pep5, stronger effect = lower value 0.993 | locus YMR263W, strain SAP30, stronger effect = lower value 0.938 | locus YNL067W, strain RPL9B, stronger effect = lower value 0.923 | locus YNL071W, strain lat1, stronger effect = lower value 0.99 | locus YNL128W, strain TEP1, stronger effect = lower value 0.925 | locus YNL153C, strain GIM3, stronger effect = lower value 0.968 | locus YNL183C, strain NPR1, stronger effect = lower value 0.975 | locus YNL209W, strain ssb2, stronger effect = lower value 0.983 | locus YNL233W, strain BNI4, stronger effect = lower value 0.923 | locus YNL248C, strain rpa49, stronger effect = lower value 0.981 | locus YNL250W, strain rad50, stronger effect = lower value 0.956 | locus YNL271C, strain bni1, stronger effect = lower value 0.966 | locus YNL298W, strain CLA4, stronger effect = lower value 0.976 | locus YNL307C, strain MCK1, stronger effect = lower value 0.962 | locus YNL322C, strain KRE1 (second series), stronger effect = lower value 0.981 | locus YNL322C, strain KRE1, stronger effect = lower value 0.974 | locus YNR049C, strain mso1, stronger effect = lower value 0.987 | locus YNR052C, strain pop2, stronger effect = lower value 0.971 | locus YOL012C, strain htz1 0.927 | locus YOL147C, strain pex11, stronger effect = lower value 0.976 | locus YOR001W, strain rrp6, stronger effect = lower value 0.981 | locus YOR061W, strain CKA2, stronger effect = lower value 0.98 | locus YOR069W, strain VPS5, stronger effect = lower value 0.986 | locus YOR070C, strain gyp1, stronger effect = lower value 0.988 | locus YOR080W, strain dia2, stronger effect = lower value 0.987 | locus YOR083W, strain WHI5, stronger effect = lower value 0.995 | locus YOR106W, strain vam3, stronger effect = lower value 0.983 | locus YOR136W, strain idh2, stronger effect = lower value 0.968 | locus YOR144C, strain elg1, stronger effect = lower value 0.977 | locus YOR184W, strain ser1, stronger effect = lower value 0.941 | locus YOR231W, strain MKK1, stronger effect = lower value 1.04 | locus YOR265W, strain rbl2, stronger effect = lower value 0.996 | locus YOR270C, strain vph1, stronger effect = lower value 0.961 | locus YOR290C, strain snf2, stronger effect = lower value 0.997 | locus YOR316C, strain cot1, stronger effect = lower value 0.974 | locus YPL051W, strain arl3, stronger effect = lower value 1.01 | locus YPL055C, strain LGE1, stronger effect = lower value 0.948 | locus YPL078C, strain atp4, stronger effect = lower value 1 | locus YPL106C, strain sse1, stronger effect = lower value 0.978 | locus YPL240C, strain hsp82, stronger effect = lower value 0.985 | locus YPL241C, strain CIN2, stronger effect = lower value 0.986 | locus YPL256C, strain CLN2, stronger effect = lower value 1.07 | locus YPR119W, strain clb2, stronger effect = lower value 0.963 | locus YPR141C, strain kar3, stronger effect = lower value 0.958 | locus YPR163C, strain tif3, stronger effect = lower value 0.989 | locus YPR167C, strain met16, stronger effect = lower value 0.963 | strain wtn01, stronger effect = lower value 0.964
0.738 (active) and 1.03 (inactive): locus YJL095W, strain BCK1, stronger effect = lower value
active: locus YKR001C, strain vps1, stronger effect = lower value 0.894 | locus YMR307W, strain GAS1, stronger effect = lower value 0.443
0.898 (active) and 1.05 (inactive): locus YHR030C, strain SLT2, stronger effect = lower value
